# According to the supplement of paper PMC13380429:
# Structures can show the parent of a compound that is named as a salt. Unmarked numbers belong to inactive results.
# Test system: Vero E6 infected with SARS-CoV-2
# Assay: inhibition of SARS-CoV-2 cytopathic effect; higher = more antiviral protection, active = above 15
# Conditions: 48 h
Compound,inhibition of SARS-CoV-2 cytopathic effect (1 nM),inhibition of SARS-CoV-2 cytopathic effect (8.33 nM),inhibition of SARS-CoV-2 cytopathic effect (100 nM),inhibition of SARS-CoV-2 cytopathic effect (833.33 nM),inhibition of SARS-CoV-2 cytopathic effect (10000 nM)
NCCCC[C@H](NC(=O)[C@@H](Cc1cc(Br)c(O)c(Br)c1)NC(=O)N1CCC(N2Cc3ccccc3NC2=O)CC1)C(=O)N1CCN(c2ccncc2)CC1,0.88%,0.87%,2.08%,-1.34%,0.72%
C=C1CC[C@@H]2[C@](C)(CO)[C@H](O)CC[C@@]2(C)[C@@H]1C/C=C1/C(=O)OC[C@H]1O [andrographolide],-3.07%,-2.2%,-0.1%,8.92%,32.5% (active)
COc1cc(N2CCC(O)CC2)ccc1Nc1cc(Nc2ccccc2S(=O)(=O)C(C)C)c2cc[nH]c2n1,5.38%,3.7%,-1.89%,0.98%,-7.51%
NC(=O)NO [hydroxyurea],0.66%,-0.23%,0.03%,0.46%,1.29%
C=C1C(=O)O[C@@H]2/C=C(\C)CC/C=C(\C)CC[C@@H]12 [costunolide],-0.97%,-0.24%,-0.99%,2.87%,19.3% (active)
CC(C)(C)c1cc(C=C(C#N)C#N)cc(Br)c1O,0.94%,-0.19%,0.29%,-1.48%,4.93%
Cc1c(-c2ccnn2C)cc(C(=O)NCc2ccc(S(C)(=O)=O)cn2)c(=O)n1-c1cccc(C(F)(F)F)c1,-2.24%,-0.81%,-0.79%,-2.96%,-0.81%
O=C(CCCl)NCc1ccccc1 [beclamide],-5.2%,-1.11%,0.49%,0.86%,-1.73%
CC(=O)Nc1cccc(-n2c(=O)n(C3CC3)c(=O)c3c(Nc4ccc(I)cc4F)n(C)c(=O)c(C)c32)c1 [trametinib],-1.42%,-7.51%,-14.6%,-16.9%,-17.4%
Cc1ccccc1OCC(O)CO (stereo not given) [mephenesin],-1%,0.27%,0.3%,-0.01%,1.77%
O=c1oc2c(O)c(O)cc3c(=O)oc4c(O)c(O)cc1c4c23 [ellagic-acid],0.02%,0.42%,4.12%,1.76%,-1.74%
O=C(OC[C@H]1O[C@@H](OC(=O)c2cc(O)c(O)c(OC(=O)c3cc(O)c(O)c(O)c3)c2)[C@H](OC(=O)c2cc(O)c(O)c(OC(=O)c3cc(O)c(O)c(O)c3)c2)[C@@H](OC(=O)c2cc(O)c(O)c(OC(=O)c3cc(O)c(O)c(O)c3)c2)[C@@H]1OC(=O)c1cc(O)c(O)c(OC(=O)c2cc(O)c(O)c(O)c2)c1)c1cc(O)c(O)c(OC(=O)c2cc(O)c(O)c(O)c2)c1 [tannic-acid],-0.39%,0.91%,-0.77%,-3.86%,-6.77%
CC(=O)Nc1cccc(O)c1 [metacetamol],1.03%,5.41%,3.07%,4.81%,4.76%
COCCN1CCN(Cc2ccc(-c3n[nH]c4c3C(=O)c3c(NC(=O)NN5CCOCC5)cccc3-4)cc2)CC1,0.81%,-16.4%,0.61%,2.47%,9%
CNCCc1cnc[nH]1 [N-alpha-methylhistamine-dihydrochloride],0.16%,2.71%,2.12%,-0.59%,1.37%
COP(=O)(OC)OC(c1ccc(Cl)cc1)P(=O)(OC)OC (stereo not given) [mifobate],-4.41%,-10.9%,-3.08%,-2.04%,-5%
OCCn1cc(-c2ccc3c(c2)CC/C3=N\O)c(-c2ccncc2)n1,8.04%,9.39%,8.46%,10.2%,8.08%
CCOC(=O)c1c(O)nc2cccc3c2c1-c1ccccc1C3=O,0.21%,0.57%,5.31%,4.72%,4.09%
CCCCN(CCCC)CCC(O)c1cc2c(Cl)cc(Cl)cc2c2cc(C(F)(F)F)ccc12 (stereo not given) [halofantrine],-1.32%,2.28%,3.05%,-1.63%,-1.68%

Compound,inhibition of SARS-CoV-2 cytopathic effect (1 nM),inhibition of SARS-CoV-2 cytopathic effect (8.33 nM),inhibition of SARS-CoV-2 cytopathic effect (100 nM),inhibition of SARS-CoV-2 cytopathic effect (833.33 nM),inhibition of SARS-CoV-2 cytopathic effect (10000 nM)
Cn1ncnc1COc1nn2c(-c3cc(F)ccc3F)nnc2cc1C(C)(C)C,3.33%,3.4%,3.15%,1.53%,0.81%
Nc1nc(-c2nn(Cc3ccccc3F)c3ncccc23)ncc1C1CC1,1.54%,2.15%,-0.39%,-2.42%,-5.17%
Cc1cc(-c2cc(OC(=O)c3ccccc3)ccc2Cl)cc2nnc(Nc3ccc(OCCN4CCCC4)cc3)nc12,-2.62%,2.55%,2.44%,1.14%,2.17%
[O-][S+](c1ccccc1)c1ccc2nnnn2n1 (stereo not given),2.27%,2.68%,0.02%,1.7%,14%
CC(C)[C@@H]1CC[C@@H](C)C[C@H]1O [levomenthol],0.46%,-1.68%,1.02%,0.09%,-0.2%
CCOc1ccc(Cc2nccc3cc(OCC)c(OCC)cc23)cc1OCC [ethaverine],-8.51%,-11.9%,-9.06%,-7.91%,-8.28%
Cc1cc(C)n(-c2cccc([C@H](CC(=O)O)CN3CC[C@@H](CCc4ccc5c(n4)NCCC5)C3)c2)n1 [integrin-antagonist-1],6.72%,7.35%,0.83%,0.99%,-0.92%
O=C1NC(=O)/C(=C/c2ccc(-c3ccc(F)cc3O)o2)S1,-0.52%,-0.98%,-0.46%,-1.39%,-0.94%
COc1ccc(NS(=O)(=O)c2ccc(/N=N/c3ccc(O)c(C(=O)O)c3)cc2)nn1 [salazodine],0.92%,3.48%,1.53%,-1.71%,-1.01%
Nc1ccc(S(N)(=O)=O)cc1 [sulfanilamide],-4.21%,-0.69%,4.19%,2.93%,1.32%
CCO[C@@H](Cc1ccc(OCCc2ccc(OS(C)(=O)=O)cc2)cc1)C(=O)O [tesaglitazar],-2.83%,-3.5%,0.15%,-2.48%,1.52%
CC(C)(N)CC12CC3CC(CC(C3)C1)C2 [somantadine],-2.05%,-1.35%,-0.66%,-1.44%,-6.1%
CCCCCCCCCCCCCCCCCCCCCC(=O)Nc1ccn([C@@H]2O[C@H](CO)[C@@H](O)[C@@H]2O)c(=O)n1 [enocitabine],-3%,-4.05%,-1.69%,-5.11%,-4.84%
C[N+]1(C)CCC(OC(=O)C(c2ccccc2)c2ccccc2)CC1,-1.59%,2.05%,1.2%,1.67%,1.67%
Clc1cccc(-n2nnnc2NCc2ccccc2Oc2ccccn2)c1Cl,1.27%,-1.76%,-3.85%,0.18%,1.67%
CCOC(=O)C1=C[C@@H](OC(CC)CC)[C@H](NC(C)=O)[C@@H](N)C1 [oseltamivir-phosphate],-2.66%,-6.65%,-4.22%,-6.18%,0.67%
CO[C@H](C(=O)[C@@H](O)[C@@H](C)O)[C@@H]1Cc2cc3cc(O[C@H]4C[C@@H](O[C@H]5C[C@@H](O)[C@H](O)[C@@H](C)O5)[C@@H](O)[C@@H](C)O4)c(C)c(O)c3c(O)c2C(=O)[C@H]1O[C@H]1C[C@@H](O[C@H]2C[C@@H](O[C@H]3C[C@](C)(O)[C@H](O)[C@@H](C)O3)[C@H](O)[C@@H](C)O2)[C@H](O)[C@@H](C)O1 [plicamycin],2.66%,3.18%,3.85%,-3.43%,-7.42%
CC(CCc1ccc(O)cc1)NCCc1ccc(O)c(O)c1 (stereo not given) [dobutamine],-0.38%,-2.55%,-1.12%,-2.15%,-0.94%
